Laboratory results taken from PubChem BioAssay AID485270 (The Scripps Research Institute Molecular Screening Center, 2010).
Hit rate of the full screen: of about 330,000 compounds, about 5,800 (1.8%) were called active. The sample holds actives, similar compounds and a random draw of the others, so the mix is not that of the screen. Cut-off read from the data, not from the text of the source: active = inhibition mostly above about 38% (no sharp cut-off); inactive = mostly below about 40%.

Molecular target: Orexin/Hypocretin receptor type 1 (Homo sapiens) (UniProt O43613)
Sequence (O43613 whole entry, looked up): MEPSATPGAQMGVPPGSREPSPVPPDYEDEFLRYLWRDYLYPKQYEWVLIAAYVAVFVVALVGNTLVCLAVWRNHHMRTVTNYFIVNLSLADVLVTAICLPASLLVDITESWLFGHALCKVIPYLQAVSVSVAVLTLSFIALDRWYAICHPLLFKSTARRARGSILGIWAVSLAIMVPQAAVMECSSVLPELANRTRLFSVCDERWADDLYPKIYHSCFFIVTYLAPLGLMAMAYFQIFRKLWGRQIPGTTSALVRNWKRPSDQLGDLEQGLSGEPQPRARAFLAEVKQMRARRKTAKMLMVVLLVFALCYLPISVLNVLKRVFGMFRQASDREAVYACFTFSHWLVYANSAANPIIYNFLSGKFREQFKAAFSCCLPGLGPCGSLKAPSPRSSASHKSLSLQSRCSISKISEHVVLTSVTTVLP
Assay: blocks the human orexin 1 receptor (AID 485270);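 note: 0% = agonist challenge alone and 100% = reference antagonist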
Conditions: OX1R-expressing cells, FRET antagonist read-out; at 6.6 µM; hits give high values

Compound	inhibition
O=C(CCCNS(=O)(=O)c1cccc2nsnc12)NCCN1CCN(c2ccccc2F)CC1	26.2% (inactive)
Cc1onc(-c2ccccc2Cl)c1C(=O)NCCn1ccc2ccccc21	69.4% (active)
CCOC(=O)[C@H]1[C@H]2COc3ccccc3[C@@H]2N2C(=O)CN(Cc3ccccc3)C(=O)[C@@]12C	11.5% (inactive)
COc1ccc(CN(C)C(=O)c2cc(-c3ccc(C)cc3C)nc3ccccc23)c(OC)c1OC	43.5% (active)
O=C(Nc1ccccc1)c1ccc2nsnc2c1	41.3% (active)
O=C(N/N=C/c1c[nH]c2ccccc12)c1cc2ccccc2o1	65.5% (active)
COc1cccc(N2CCN(C(=O)C3CCCN(S(=O)(=O)c4cnc[nH]4)C3)CC2)c1 (stereo unspecified)	4.15% (inactive)
O=C(Nc1nnc(C2=COCCO2)o1)c1ccc([N+](=O)[O-])s1	88.5% (active)
N#C/C(=C1/CCCN1)c1ccccn1	5.71% (inactive)
CSc1ncccc1C(=O)NCC(c1ccco1)N1CCCCC1 (stereo unspecified)	1.61% (inactive)
O=C(Nn1cnnc1)c1ccc([N+](=O)[O-])cc1	22.3% (inactive)
O=C(NCc1ccc2c(c1)OCO2)c1cc([N+](=O)[O-])ccc1N1CCOCC1	19.9% (inactive)
NS(=O)(=O)c1ccc(CNC(=S)NC(=O)c2ccco2)cc1	4.56% (inactive)
CN1OC(COC(=O)c2ccc(Cl)cc2)CC1c1ccccc1 (stereo unspecified)	-0.66% (inactive)
O=C(c1ccco1)N1CCN(C(=O)C2c3ccccc3Oc3ccccc32)CC1	-0.85% (inactive)
O=C(Nc1cccc(S(=O)(=O)N2CCOCC2)c1)C12CC3CC(CC(C3)C1)C2	4.36% (inactive)
Cc1ccc2occ(/C=N/NC(=O)c3ccccc3C)c(=O)c2c1	11.9% (inactive)
CN1CCN(/N=C/c2ccc(-c3ccc([N+](=O)[O-])cc3)o2)CC1	83.2% (active)
CCn1c(Cc2cccs2)nnc1SCC(=O)c1ccc(C)cc1	14.7% (inactive)
Cc1ccc(S(=O)(=O)NNC(=O)Nc2cccc3ccccc23)cc1	21.8% (inactive)
Cc1c(Cl)cnc(NC(=O)COC(=O)C2CCCC2)c1Cl	2.82% (inactive)
O=C(Nc1cccc(S(=O)(=O)NC2=NCCC2)c1)c1ccc(F)cc1F	3.06% (inactive)
O=C(COC(=O)c1cccc(Cl)c1)NC(=O)NCc1ccccc1	4.12% (inactive)

Compound	inhibition
Cc1noc(C)c1CSCC(=O)Nc1nc2ccc(Oc3ccccc3)cc2s1	76% (active)
CC(C)(C)NCC(O)COc1cccc2[nH]c(=O)[nH]c12 (stereo unspecified)	8.82% (inactive)
CC(=O)N(C1=C(Cl)C(=O)c2ccccc2C1=O)c1ccc(C(=O)O)cc1	39.2% (active)
CCOC(=O)c1c(C)nc2c(c1C)c(=O)oc1ccccc12	4% (inactive)
COc1cc(/C=N\Nc2nc(-c3cccs3)c(NC(C)=O)s2)ccc1O	8.13% (inactive)
CCN(C[C@H]1N[C@@](Cc2ccccc2)(C(=O)OC)[C@H]2C(=O)N(Cc3ccccc3)C(=O)[C@@H]12)C(=O)c1ccc(C)cc1	1.44% (inactive)
Cc1ccc(-c2c(C)n([O-])c3c([n+]2=O)CCC3)cc1	22.7% (inactive)
Cc1cc(=O)oc(C)c1C(=O)NCCN(C)Cc1ccccc1	98.2% (active)
COc1ccc(-n2c(SCC(=O)Nc3ccc4c(c3)OCO4)nnc2C(C)N2CCCCC2)cc1 (stereo unspecified)	7.85% (inactive)
O=C(COC(=O)c1ccccc1O)NCc1ccco1	9.75% (inactive)
Cc1ccc(NC(=O)C2CCC(C(C)(C)C)CC2)cc1S(=O)(=O)N1CCOCC1 (stereo unspecified)	13.3% (inactive)
CCCOc1ccc(Cc2c(O)nc(SC)[nH]c2=O)cc1C	11.5% (inactive)
COc1ccccc1-c1nnc2n1N=C(c1ccc(OC(F)F)c(OCC3CC3)c1)CS2	9.14% (inactive)
Cc1ccc(S(=O)(=O)N/N=C\c2cc3c(cc2[N+](=O)[O-])OCO3)cc1	29.4% (inactive)
O=C(NCCCN1CCOCC1)c1ccc([N+](=O)[O-])cc1[N+](=O)[O-]	70.3% (active)
C=CCC[C@@H](Cc1ccc(F)cc1)C(=O)OC[C@@H](C)NC(=O)[C@H](CC=C)CC(=O)N(CCO)Cc1ccccc1	7.32% (inactive)
COc1cccc(NC(=O)COc2cccnc2[N+](=O)[O-])c1	17.9% (inactive)
COc1cc(OC)c(S(=O)(=O)Nc2ccccc2C(=O)O)cc1S(=O)(=O)Nc1ccccc1C(=O)O	3.5% (inactive)
COc1cc(/C=C/C(=O)Nc2ccc(OC)c(S(=O)(=O)N3CCOCC3)c2)ccc1OCC#N	6.14% (inactive)
CCc1ccc(CN(C)C(=O)CCc2nnc(-c3ccc(-c4ccccc4)cc3)o2)nc1	3.52% (inactive)
C=CC(COCc1ccccc1)N(CC(=O)OC)S(=O)(=O)c1cc(Br)ccc1OC (stereo unspecified)	20.4% (inactive)
CCOc1ncccc1C(=O)Nc1ccc2c(c1)OCCO2	14.1% (inactive)
CCN(C[C@H]1N[C@@](CC)(C(=O)OC)[C@H]2C(=O)N(Cc3ccccc3)C(=O)[C@@H]12)S(=O)(=O)c1ccccc1	6.85% (inactive)

Compound	inhibition
COCCn1c(C)cc(C(=O)CSc2nc3ccccc3c(=O)n2C(C)COC)c1C (stereo unspecified)	9.56% (inactive)
N#Cc1cc([N+](=O)[O-])ccc1NC(=O)COC(=O)c1cnccn1	30.6% (inactive)
O=C(CN1C(=O)NC2(CCCCCC2)C1=O)NCc1ccc(F)cc1	6.28% (inactive)
CNc1ccc(NC(C)=O)cc1[N+](=O)[O-]	59.9% (active)
O=c1c2cc(-c3ccccc3)sc2nc2n1N=C(c1cccs1)CS2	49.2% (active)
COc1ccc(-c2sc3ccc(OC)cc3c2C#Cc2ccccn2)cc1	8.84% (inactive)
O=C1OCCN1C(=O)[C@H]1[C@H](c2ccccc2)C(c2ccc(F)cc2)=NN1c1ccccc1	5.3% (inactive)
O=C(c1ccc(S(=O)(=O)NCc2ccco2)cc1)N1CCN(c2ccccc2)CC1	11.5% (inactive)
CC[C@]1(C(=O)OC)[C@H]2C(=O)N(Cc3ccccc3)C(=O)[C@H]2[C@H]2CN=C(SCc3ccc(C#N)cc3)N21	4.34% (inactive)
O=C1N[C@@H](c2ccccc2)COC(=O)[C@H](Cc2ccc(F)cc2)C/C=C\C[C@@H]1CC(=O)N(CCO)Cc1ccccc1	13.5% (inactive)
O=C(Cc1c(F)cccc1Cl)Nc1ncc([N+](=O)[O-])s1	43.1% (active)
COc1cccc(NC(=O)C2c3cc(OC)c(OC)cc3C(=O)N(C)C2c2cccnc2)c1 (stereo unspecified)	10.3% (inactive)
O=C(Nc1cccnc1)c1ccc(Cl)cc1[N+](=O)[O-]	22.6% (inactive)
Cc1cc(C)nc(N/N=C/c2ccc([N+](=O)[O-])o2)n1	60.5% (active)
CCCOc1ccc(Cn2c(O)cc(=O)[nH]c2=O)cc1	6.66% (inactive)
O=C(c1ccc(N2CCOCC2)c([N+](=O)[O-])c1)N1CCN(c2ccccc2F)CC1	7.32% (inactive)
CCCN(C(=O)CSc1nnc(N)s1)c1c(N)n(Cc2ccccc2)c(=O)[nH]c1=O	2.18% (inactive)
Cn1c(/C(C#N)=C2/CCCCCN2)nc2ccccc21	11.5% (inactive)
c1ccc2c(CSCc3nc4ccccc4[nH]3)cccc2c1	90.8% (active)
C[C@H]1CN([C@@H](C)CO)C(=O)Cc2cc(NS(C)(=O)=O)ccc2O[C@@H]1CN(C)CC1CC1	1.83% (inactive)
O=C(NCCC1=CCCCC1)c1ccc(-n2cncn2)cc1	2.77% (inactive)
COC(=O)N/N=C/c1cn(CCCOc2ccc(C)cc2)c2ccccc12	13.5% (inactive)
CS(=O)(=O)c1ccccc1C(=O)Nc1ccc2sccc2c1	11.8% (inactive)

Compound	inhibition
Cc1ccc2nsnc2c1S(=O)(=O)N1CCCC1C(=O)O (stereo unspecified)	30.4% (inactive)
COc1ccc(-c2nc3cnccn3c2NC2CCCCC2)cc1-c1cccc(Cl)c1	14.3% (inactive)
O=C(NCCc1ccc(F)cc1)c1ccc2nccnc2c1	9.11% (inactive)
Cc1cccn2c(=O)c3cc(C(=O)NCCN4CCOCC4)c(=N)n(Cc4cccnc4)c3nc12	69.1% (active)
CCOC(=O)C1C(c2ccc(Cl)cc2)NC(=S)NC1(O)C(F)(F)F (stereo unspecified)	2.06% (inactive)
Cc1onc(-c2c(F)cccc2Cl)c1C(=O)OCC(=O)N1C(C)CCCC1C (stereo unspecified)	17.2% (inactive)
CNC[C@@H]1Oc2c(NS(C)(=O)=O)cccc2C(=O)N([C@@H](C)CO)C[C@H]1C	-1.47% (inactive)
Cc1nnsc1C(=O)N/N=C/c1ccccc1Cl	3.68% (inactive)
CCc1ccccc1NC(=O)c1ccc2snnc2c1	19.6% (inactive)
O=C(N/N=C/c1cc(Cl)cc([N+](=O)[O-])c1O)C(O)(c1ccccc1)c1ccccc1	54.6% (active)
CCC(CO)Oc1cc(NC(=O)c2ccc(Cl)cc2)c2ncn(C(C)C)c2c1 (stereo unspecified)	0.25% (inactive)
COc1ccc(NC(=O)C2CCCN(S(=O)(=O)c3cccc4cccnc34)C2)cc1OC (stereo unspecified)	22.1% (inactive)
COc1ccccc1CNC(=O)COC(=O)c1cccs1	2.2% (inactive)
CCOc1cccc(/C=C/c2ccc3ccccc3n2)c1OC(C)=O	58.1% (inactive)
O=C(NCc1ccccc1)c1onc(CSc2ccncc2)c1C(=O)NCc1ccccc1	16.4% (inactive)
CCOC(=O)Cn1c(O)c(N=NC(=O)CNC(=O)Cc2ccccc2)c2ccccc21	38.3% (active)
COc1ccc(N(C)S(=O)(=O)c2ccc3c(c2)CC(C)N3C(=O)C2CC2)c(OC)c1 (stereo unspecified)	13.5% (inactive)
COc1ccc2ccccc2c1/C=N/NC(=O)c1cc(C)[nH]n1	39.3% (inactive)
Cc1ccc(C(=O)Nc2ccc3c(c2)OCCO3)cc1S(=O)(=O)N1CCOCC1	1.11% (inactive)
COc1ccccc1CNC(=O)C1CCCN(S(=O)(=O)c2cccc3cccnc23)C1 (stereo unspecified)	11.7% (inactive)
COc1ccccc1N1CCN(C(=O)c2cc3c(-c4ccc(Cl)cc4)nn(C)c3s2)CC1	2.56% (inactive)
O=C(CSc1nnc(-c2c[nH]c3ccccc23)o1)c1ccccc1	29.7% (inactive)
